The text below walks through data of PubChem BioAssay (NCI).

The panel holds about 83,000 compounds, 20% with a hit somewhere; the sample as a whole holds those more often.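 Negative percent growth values reflect cell death: -40 means 40% of the cells present at the start died, and -100 means all died.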 A number with no mark means an inactive call. Activity calls are given as the source filed them. Rule for the calls: active = growth percent below 10; inactive = the rest.

Among the test systems are DU-145 prostate; K-562 leukemia; MALME-3M melanoma; MDA-MB-231 breast; RXF 393 renal; SF-268 CNS; SF-295 CNS; SF-539 CNS; UACC-257 melanoma; M14 melanoma; HCT-15 colon; HT29 colon; SNB-75 CNS; SNB-19 CNS; U251 CNS; PC-3 prostate; SK-MEL-5 melanoma; UACC-62 melanoma; LOX IMVI melanoma; SK-MEL-28 melanoma.
Common to all, as to assay: NCI-60 one-dose screen, 48 h (100 = growth as untreated, 0 = no growth, -100 = all killed)
What all share (conditions): 10 µM unless noted

With `Fc1cc2c(cc1Cl)N(c1ncnc3ccc(-c4cnc5cnccn45)cc13)CC2`, the growth in the experiment on DU-145 prostate is 74.7%; with K-562 leukemia it was 75.2%; with MALME-3M melanoma, 91.3%; in the experiment with MDA-MB-231 breast, 77.5%; with RXF 393 renal, 62%; in the experiment on SF-268 CNS it was 81%. The growth in the experiment with SF-295 CNS was 107%; in the experiment on SF-539 CNS, 84.6%; with UACC-257 melanoma, 109%; in the experiment with M14 melanoma it was 80.2%; in the experiment on HCT-15 colon it was 99.1%; in the experiment with HT29 colon, 87.9%. Further, the growth in the experiment with SNB-75 CNS is 69.2%; in the experiment with SNB-19 CNS it was 86.2%; in the experiment on U251 CNS, 91.1%; in the experiment on PC-3 prostate, 81.9%; in the experiment on SK-MEL-5 melanoma it was 95.3%; in the experiment on UACC-62 melanoma, 80.5%. Also, in the experiment on LOX IMVI melanoma, the growth was 91%.

As to `COc1c(B(O)O)cc(F)cc1-c1nc2ccc3[nH]ncc3c2c2c1CCCC2`, the growth with DU-145 prostate was 11.1%; in the experiment on K-562 leukemia, 30.5%; in the experiment on MALME-3M melanoma, 20.3%; in the experiment with MDA-MB-231 breast, 22%; in the experiment with RXF 393 renal, -34.5% (active); in the experiment with SF-268 CNS, 9.38% (active). The growth with SF-295 CNS was 10.8%; with SF-539 CNS, -13.4% (active); with UACC-257 melanoma, 20.1%; in the experiment on M14 melanoma, 28.3%; in the experiment on HCT-15 colon, 3.63% (active); in the experiment on HT29 colon it was 13%. In addition, the growth was -94.5% (active) in the experiment on SNB-75 CNS; 11.3% in the experiment on SNB-19 CNS; 11.8% in the experiment with U251 CNS; 13.3% in the experiment with PC-3 prostate; 17.1% in the experiment with SK-MEL-5 melanoma; 20.6% in the experiment on UACC-62 melanoma. The growth in the experiment with LOX IMVI melanoma is 2.28% (active).

On to `CCOC(=O)c1nc(Nc2ccc(C(C)=O)cc2)sc1C`, for which the growth with DU-145 prostate was 107%; in the experiment on K-562 leukemia, 99.1%; in the experiment on MALME-3M melanoma, 106%; in the experiment with MDA-MB-231 breast, 104%; with RXF 393 renal, 109%; in the experiment on SF-268 CNS, 102%. Further, the growth is 92% with SF-295 CNS; 97.2% in the experiment on SF-539 CNS; 102% with UACC-257 melanoma; 104% in the experiment with M14 melanoma; 96.8% with HCT-15 colon; 97.5% in the experiment on HT29 colon. Also, the growth was 89.7% in the experiment with SNB-75 CNS; 95.9% in the experiment on SNB-19 CNS; 101% in the experiment on U251 CNS; 99.5% in the experiment with PC-3 prostate; 100% with SK-MEL-5 melanoma; 95.1% in the experiment on UACC-62 melanoma. Moreover, the growth in the experiment on LOX IMVI melanoma was 99.9%.

Turning to `COc1ccc(/C=N/Nc2cc(=O)[nH]c3ccc(Cl)cc23)cc1`, the growth in the experiment on DU-145 prostate is 64.7%; in the experiment with K-562 leukemia, 20.9%; with MALME-3M melanoma, 46%; in the experiment on MDA-MB-231 breast it was 71.3%; in the experiment on RXF 393 renal, 85.6%; with SF-268 CNS, 58.9%. The growth with SF-295 CNS is 72.6%; with SF-539 CNS, 97.2%; in the experiment on UACC-257 melanoma it was 81.7%; in the experiment with M14 melanoma, 54.8%; in the experiment on HCT-15 colon, 39.5%; with HT29 colon, 3.92% (active). Moreover, the growth in the experiment with SNB-75 CNS was 99%; with SNB-19 CNS, 85.8%; with U251 CNS it was 28.9%; in the experiment with PC-3 prostate, 59.1%; with SK-MEL-5 melanoma, 38.2%; with UACC-62 melanoma, 77.3%. For the same compound, the growth is 37.2% with LOX IMVI melanoma and 87.2% in the experiment on SK-MEL-28 melanoma.

For `CCN1C(=O)N(CC)C2Nn3c(s/c(=C4\C(=O)N(CCC(C)C)c5ccccc54)c3=O)=NC21` (centres undefined), the growth in the experiment with DU-145 prostate is 96.3%; in the experiment with K-562 leukemia it was 26.1%; in the experiment on MALME-3M melanoma, 79.8%; in the experiment with MDA-MB-231 breast it was 78.3%; with RXF 393 renal, 84.5%; in the experiment on SF-268 CNS it was 82.5%. Moreover, the growth is 98.5% in the experiment on SF-295 CNS; 86.8% in the experiment with SF-539 CNS; 66.3% in the experiment with UACC-257 melanoma; 56.6% in the experiment with M14 melanoma; 47% in the experiment on HCT-15 colon; 112% in the experiment with HT29 colon. Further, the growth with SNB-75 CNS is 59.2%; in the experiment with SNB-19 CNS, 88.6%; in the experiment with U251 CNS, 87.7%; in the experiment with PC-3 prostate it was 63.2%; with SK-MEL-5 melanoma, 89.5%; with UACC-62 melanoma it was 67.1%. Moreover, in the experiment on LOX IMVI melanoma, the growth is 91.7%.

Regarding `Cc1cc2nc3ccc(N=Nc4ccc(N(C)C)cc4)cc3n(-c3ccccc3)c-2cc1=N`, the growth in the experiment with DU-145 prostate is -98.2% (active); with K-562 leukemia, 17.9%; in the experiment with MALME-3M melanoma it was -92.7% (active); with MDA-MB-231 breast, -27.9% (active); in the experiment with RXF 393 renal, -87.8% (active); with SF-268 CNS, -78.1% (active). Moreover, the growth in the experiment on SF-295 CNS was -89.4% (active); in the experiment on SF-539 CNS, -89.4% (active); with UACC-257 melanoma, -95.7% (active); in the experiment on M14 melanoma, -78.4% (active); in the experiment with HCT-15 colon, -77.2% (active); in the experiment with HT29 colon, -67% (active). In addition, the growth in the experiment with SNB-75 CNS was -84% (active); with SNB-19 CNS it was -93.7% (active); in the experiment with U251 CNS, -69.4% (active); in the experiment with PC-3 prostate, -72.3% (active); in the experiment on SK-MEL-5 melanoma it was -95.3% (active); with UACC-62 melanoma, -76.7% (active). Moreover, the growth in the experiment on LOX IMVI melanoma is -66.5% (active).

Turning to `NC1=NC(c2cccc(Br)c2)c2sc3ccc(Cl)cc3c2N1` (centres undefined), the growth was 111% in the experiment with DU-145 prostate; 86.6% in the experiment with K-562 leukemia; 95.6% in the experiment on MALME-3M melanoma; 88.4% in the experiment with MDA-MB-231 breast; 110% in the experiment with RXF 393 renal; 94% in the experiment on SF-268 CNS. Also, the growth in the experiment on SF-295 CNS was 103%; with SF-539 CNS, 108%; in the experiment on UACC-257 melanoma, 98.8%; in the experiment with M14 melanoma, 98.4%; in the experiment on HCT-15 colon it was 103%; in the experiment on HT29 colon, 104%. Further, the growth in the experiment with SNB-75 CNS was 75.6%; in the experiment with SNB-19 CNS, 97.3%; in the experiment with U251 CNS, 103%; in the experiment on PC-3 prostate it was 88.7%; with SK-MEL-5 melanoma, 96.5%; in the experiment on UACC-62 melanoma, 84.5%. Also, in the experiment with LOX IMVI melanoma, the growth is 98.8%.

In the case of `Cc1nn(-c2ccccc2)c(-n2ccnc2)c1/C=N/Nc1nc(-c2ccc(Cl)c(Cl)c2)cs1`, the growth in the experiment with DU-145 prostate was 2.44% (active); in the experiment with K-562 leukemia, 18.7%; in the experiment on MALME-3M melanoma, 22.5%; with MDA-MB-231 breast, 6.68% (active); with RXF 393 renal it was -1.62% (active); with SF-268 CNS, 41.8%. The growth in the experiment with SF-295 CNS was 57.7%; in the experiment with SF-539 CNS, 59.3%; in the experiment with UACC-257 melanoma, 62.7%; with M14 melanoma it was 45.1%; in the experiment with HCT-15 colon, 23.8%; with HT29 colon, 17.1%. For the same compound, the growth was -2.39% (active) in the experiment on SNB-75 CNS; 46% in the experiment on SNB-19 CNS; 53.1% in the experiment with U251 CNS; 28.8% in the experiment on PC-3 prostate; 26.5% with SK-MEL-5 melanoma; 71.4% in the experiment on UACC-62 melanoma. Also, the growth is 20.1% in the experiment with LOX IMVI melanoma and 58.1% with SK-MEL-28 melanoma.
